Screens: PubChem, National Center for Advancing Translational Sciences (NCATS)
This is a sample that favours compounds with a hit; in the whole collection about 2.6% have one here.
Cruzain noTriton – blocks cruzain activity in detergent-free assay; P25779; purified cruzain, Z-FR-AMC fluorescence, no detergent; Potency, µM, without a hit: max response, negative = inhibition, most hits filed as inhibitors; 200,000 tested, 2.3% active; AID 1476;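 further: plate controls were enzyme without inhibitor for no effect and buffer without enzyme for full effect; nearly all actives have a fitted effect of over 40% in size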
Target sequence (P25779 123-467 limits assumed): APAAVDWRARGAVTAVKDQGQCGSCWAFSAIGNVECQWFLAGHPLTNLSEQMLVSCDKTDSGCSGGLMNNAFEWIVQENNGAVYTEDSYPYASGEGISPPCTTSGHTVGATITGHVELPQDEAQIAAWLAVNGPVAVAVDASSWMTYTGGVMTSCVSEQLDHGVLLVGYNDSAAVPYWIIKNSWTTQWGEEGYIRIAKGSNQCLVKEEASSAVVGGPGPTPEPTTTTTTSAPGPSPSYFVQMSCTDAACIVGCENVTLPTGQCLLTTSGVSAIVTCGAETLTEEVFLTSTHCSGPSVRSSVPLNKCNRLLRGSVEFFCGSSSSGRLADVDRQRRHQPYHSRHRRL
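Detergent-free condition (0.00005% Triton X-100) in acetate buffer pH 5.5 with DTT. 1.5 nM enzyme and compound were pre-mixed 15 min, then 2 uM Z-FR-AMC substrate added; reaction progress from fluorescence change between first and third reads (60 s).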
Cruzain inh Det – cruzain (T. cruzi) inhibition with detergent; Potency, µM, for the others: max response, negative = inhibition, hits mostly inhibitors; 200,000 tested, 0.43% active; purified cruzain, Z-FR-AMC fluorescence, 0.01% Triton; P25779;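 further: plate controls were neutral wells for no effect and buffer without enzyme for full effect; nearly all actives have a fitted effect of over 40% in size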
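Cysteine protease activity tested under reducing, mildly acidic conditions (100 mM sodium acetate pH 5.5, 5 mM DTT) plus 0.01% Triton X-100. Cruzain 1.5 nM; substrate Z-FR-AMC 2 uM; 15 min compound preincubation at room temperature.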
Starred values were filed as active, the others as inactive; ? = inconclusive. The call rests on the fitted dose curve; in most records, active means well fitted curve in the direction sought with a large enough effect; inconclusive means small, poorly fitted or top-dose-only effect, or another doubt; inactive means no such curve, though single readings can be large; an effect the other way counts as inactive or inconclusive. Potency means the concentration at half of the fitted maximal effect.

SMILES	Cruzain noTriton	Cruzain inh Det
OC1CCN(c2c3c(nc4cc(-c5cccc(F)c5)nn24)CCCC3)CC1	-5%	-10%
Cn1nnnc1Sc1ncnc2scc(-c3ccc(F)cc3)c12	-3%	2%
C=CCNC(=S)N/N=C/c1ccc(-c2cc(Cl)ccc2Cl)o1	7.9µM*	1%
COc1cc(OC)c(NC(=O)c2cn(C3CCCC3)c(=O)c3c2c2ccccc2n3C)cc1Cl	4%	-2%
O=C(CSc1nnc2c3ccccc3c3ccccc3c2n1)Nc1ccccc1	4µM*	-4%
COc1ccccc1-c1nn2c(-c3ccccc3Cl)nnc2s1	-16%	1%
COc1ccc(/C=C/C(=O)NCC(=O)N/N=C/c2cc(Br)ccc2OCc2ccccc2)cc1	6.3µM*	3%
COc1ccccc1CNC(=O)CCn1c(=O)c2ccccc2n(CC(=O)Nc2ccc(C)cc2C)c1=O	0%	0%
CCCOc1cccc(C(=O)Nc2cc(-c3ccccc3)no2)c1	20%	-11%
CC(=O)c1sc(NC(=O)c2c(-c3ccccc3)c(-c3ccccc3)nn(C)c2=O)nc1C	?	-7%
COc1cccc(/C=N/NC(=O)c2ccc(OCc3cccc(Br)c3)cc2)c1	?	0%
COc1ccc(CNC(=O)c2sc3nc[nH]c(=O)c3c2C)cc1	-7%	-3%
O=C(NCc1ccccc1Cl)c1cc2c(s1)-c1ccc(Cl)cc1SC2	10µM*	-6%
CCCS(=O)(=O)c1nc(S(=O)(=O)c2ccc(C)cc2)c(NCc2ccco2)s1	0%	-4%
CC(C)(C)c1ccc(C(=O)NC2=NC(c3cccc(F)c3)CC(=O)N2)cc1 (stereo not drawn)	4%	-4%
Cc1sc(N/N=C/c2cccnc2)nc1-c1ccc(Cl)cc1	16µM*	-7%
O=[N+]([O-])c1ccc(CSCc2ccc(Cl)cc2)cc1	-4%	2%
Cc1ccc(NC(=O)N2CC3CCCN3c3ccccc32)cc1C (stereo not drawn)	?	-17%
CCCCOC(=O)c1ccc(Nc2nc3ccccc3c3nnc(C)n23)cc1	?	-3%
COc1cccc(Nc2ncc3ncc(=O)n(Cc4cccs4)c3n2)c1	1%	-2%
CCOC(=O)c1c(-c2ccccc2)csc1NC(=O)c1nc(S(=O)(=O)CC)ncc1Cl	-3%	-3%
CC(C)CC(=O)NCc1nc2cccnc2n1Cc1ccccc1	0%	1%
O=C1/C(=C/c2cccc(F)c2)CSc2sccc21	-2%	-2%
O=C(Nc1nnc(SCc2ccccc2)s1)c1cc2c(s1)CCCC2	?	-2%
COc1ccccc1-n1c(SCC(=O)Nc2ccc(F)cc2)nc2c(c1=O)SCC2	-18%	-28%
SMILES	Cruzain noTriton	Cruzain inh Det
Cn1cc(/C=N/n2cnc3scc(-c4ccc(Cl)cc4)c3c2=O)c2ccccc21	25µM*	-4%
COc1cccc(C(=O)N2c3ccc(C)cc3C(C)(c3ccccc3)CC2(C)C)c1 (stereo not drawn)	?	-4%
Cc1cccc(N2CCN(C(c3ccc(F)cc3)c3nnc(-c4ccccc4)o3)CC2)c1C (stereo not drawn)	?	-3%
COC(=O)CSc1nnc(-c2cccc(O)c2)o1	1%	-1%
CCCCCCN(C(=O)CCCCCN1C(=O)NC(c2ccc(-c3ccccc3)cc2)C(C(=O)OCc2ccccc2)=C1C)C(C(=O)NCCCC)c1ccc(-c2ccccc2)cc1 (stereo not drawn)	?	-1%
CCCCCCOc1ccc(/C=c2\s/c(=C(/C#N)C(=O)NCc3ccco3)n(-c3ccccc3)c2=O)cc1	3.2µM*	-1%
CCOc1ccc(NC(=O)c2ccc(NC(=O)N3CCSc4ncccc43)cc2)cc1	3%	-8%
CCOC(=O)c1cccc(Nc2cc(C)nc(C)n2)c1	-9%	-3%
COc1ccc2c(c1)CC(C(=O)Nc1c(C)cc(C)cc1C)CO2 (stereo not drawn)	-6%	0%
Cc1sc2nc(SCC(=O)NCc3ccco3)n(-c3ccccc3)c(=O)c2c1C	-10%	3%
O=[N+]([O-])c1ccc(N/N=C/c2c[nH]c3ccccc23)c(S(=O)(=O)Nc2ccc(Cl)cc2)c1	?	0%
CC(=O)Oc1oc(-c2ccccc2)nc1C=Nc1ccccc1	25µM*	25µM*
N#Cc1cc2c(=O)n3ccccc3nc2n(CCCN2CCOCC2)c1=O	?	28µM*
COc1ccc(-c2nc(-c3cccc(C)c3)[nH]c(=O)c2C#N)cc1	10µM*	-3%
O=C(COC(=O)CNC(=O)c1ccc(Cl)cc1)Nc1ccc2c(c1)OCCO2	10µM*	14µM*
O=C(NCCc1ccccc1)c1ccc(CSc2nc3ccncc3n2Cc2ccccc2F)cc1	17%	-8%
COc1cc(OC)c2c(-c3cccc(-c4ccc(N(C)C)cc4)c3)cc(=O)oc2c1	32µM*	3%
CCOC(=O)COc1cccc2c(=O)n(CC(=O)NCc3ccc4c(c3)OCO4)ccc12	-1%	-5%
COc1c(C)cccc1C(=O)NC(=S)Nc1ccc2c(c1)Cc1ccccc1-2	20µM*	2%
Clc1cccc(CNc2cc(-c3ccccc3)nc3nncn23)c1	-6%	-4%
O=C(c1[nH]c2ccccc2c1Sc1ccc(Cl)cc1)N1CCCCC1	-3%	-4%
CC1CCN(c2[nH]c(=S)c(C#N)c3c2CCCC3)CC1	-21%	3%
CCOC(=O)c1c(-c2ccccc2)oc2ccc(NS(=O)(=O)c3ccccc3)cc12	-26%	-7%
COc1ccc(C2C(=O)N(C3CCCCCC3)CC(=O)N2Cc2ccc(C)cc2)cc1OC (stereo not drawn)	24%	0%
C#CCn1cc(/C=N/Nc2nc3ccccc3[nH]2)c2ccccc21	32µM*	-22%
SMILES	Cruzain noTriton	Cruzain inh Det
CC(C)c1ccc(CNc2nc(-c3ccco3)nn2C(=O)c2ccc([N+](=O)[O-])cc2)cc1	-9%	-1%
CCCCn1c(/C=N/Nc2nc3ccccc3[nH]2)nc2ccccc21	?	-11%
CCOC(=O)c1sc2nc(SCC(=O)NCc3ccco3)n(Cc3ccccc3)c(=O)c2c1C	7.9µM*	2%
CCSC1=C(C#N)C(c2cccs2)C(C(=O)OC)=C(C)N1 (stereo not drawn)	-11%	-2%
c1ccc(-c2ccc(-c3csnn3)cc2)cc1	20µM*	4%
Cc1ccc(S(=O)(=O)C(CNC(=O)C(=O)NCCc2ccc(F)cc2)c2cccs2)cc1 (stereo not drawn)	-13%	-3%
CCOC(=O)c1c(NC(=S)Nc2ccc(Cl)cc2)sc(C)c1C	4µM*	-4%
O=S(=O)(c1cccc2ccccc12)N1CCN(c2ccc(Cl)c(Cl)c2)CC1	20µM*	-1%
Cc1cccc(Oc2coc3cc(OC(=O)c4cc5ccccc5oc4=O)ccc3c2=O)c1	5µM*	4%
CCCCCCn1c(O)c(/C=C2\C=NN=C2c2ccccc2)sc1=S	16µM*	2%
CCOC(=O)c1c(C)[nH]c(C)c1S(=O)(=O)N1CCCC(C(=O)Nc2cccc(CC)c2)C1 (stereo not drawn)	?	-3%
O=C(COC(=O)c1cccc([N+](=O)[O-])c1)c1ccc(OCc2ccccc2)cc1	25µM*	-3%
CCOc1ccc2nc(N3CCN(C(=O)c4ccc5c(c4)CCCC5)CC3)sc2c1	-15%	-2%
COC(=O)c1ccc(C(NC(=O)c2ccccc2)[C@]2(C)C[C@H]2C2CCCCC2)cc1 (stereo partly drawn)	-15%	1%
Cc1ccc(-n2c(C)cc(/C=N/Nc3ccc([N+](=O)[O-])cn3)c2C)cc1	7.9µM*	-6%
